Reference: ChEMBL document CHEMBL1961873, “Compounds: GSK PKIS; Assays: Nanosyn kinase panel” (2012)
Values joined by “and” are separate entries in the source; they are usually repeats but may differ in a detail not shown here. Equal values may be shown once.

What was measured:
[1] = biological target: CDK3/Cyclin E (Homo sapiens) (UniProt P24864+Q00526); conditions: at 1 µM;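 note: each figure is a mean percent inhibition of the CDK3/cyclin E complex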
[2] = biological target: Cyclin-dependent kinase 4 (Homo sapiens) (UniProt P11802); conditions: at 0.1 µM
[3] = biological target: Cyclin-dependent kinase 4 (Homo sapiens) (UniProt P11802); conditions: at 1 µM
[4] = biological target: Cyclin-dependent kinase 5 (Homo sapiens) (UniProt Q00535); conditions: at 0.1 µM
[5] = biological target: Cyclin-dependent kinase 5 (Homo sapiens) (UniProt Q00535); conditions: at 1 µM
[6] = biological target: Cyclin-dependent kinase 6 (Homo sapiens) (UniProt Q00534); conditions: at 0.1 µM
[7] = biological target: Cyclin-dependent kinase 6 (Homo sapiens) (UniProt Q00534); conditions: at 1 µM
[8] = biological target: Dual specificity protein kinase CLK2 (Homo sapiens) (UniProt P49760); conditions: at 0.1 µM
[9] = biological target: Dual specificity protein kinase CLK2 (Homo sapiens) (UniProt P49760); conditions: at 1 µM
[10] = biological target: Dual specificity protein kinase CLK3 (Homo sapiens) (UniProt P49761); conditions: at 0.1 µM
[11] = biological target: Dual specificity protein kinase CLK3 (Homo sapiens) (UniProt P49761); conditions: at 1 µM
[12] = biological target: Dual specificity tyrosine-phosphorylation-regulated kinase 1A (Homo sapiens) (UniProt Q13627); conditions: at 0.1 µM
[13] = biological target: Dual specificity tyrosine-phosphorylation-regulated kinase 1A (Homo sapiens) (UniProt Q13627); conditions: at 1 µM
[14] = biological target: Dual specificity tyrosine-phosphorylation-regulated kinase 1B (Homo sapiens) (UniProt Q9Y463); conditions: at 0.1 µM
[15] = biological target: Dual specificity tyrosine-phosphorylation-regulated kinase 1B (Homo sapiens) (UniProt Q9Y463); conditions: at 1 µM
[16] = biological target: T1, Dual specificity tyrosine-phosphorylation-regulated kinase 2 (Homo sapiens) (UniProt Q92630); conditions: at 0.1 µM
T1 sequence (whole entry): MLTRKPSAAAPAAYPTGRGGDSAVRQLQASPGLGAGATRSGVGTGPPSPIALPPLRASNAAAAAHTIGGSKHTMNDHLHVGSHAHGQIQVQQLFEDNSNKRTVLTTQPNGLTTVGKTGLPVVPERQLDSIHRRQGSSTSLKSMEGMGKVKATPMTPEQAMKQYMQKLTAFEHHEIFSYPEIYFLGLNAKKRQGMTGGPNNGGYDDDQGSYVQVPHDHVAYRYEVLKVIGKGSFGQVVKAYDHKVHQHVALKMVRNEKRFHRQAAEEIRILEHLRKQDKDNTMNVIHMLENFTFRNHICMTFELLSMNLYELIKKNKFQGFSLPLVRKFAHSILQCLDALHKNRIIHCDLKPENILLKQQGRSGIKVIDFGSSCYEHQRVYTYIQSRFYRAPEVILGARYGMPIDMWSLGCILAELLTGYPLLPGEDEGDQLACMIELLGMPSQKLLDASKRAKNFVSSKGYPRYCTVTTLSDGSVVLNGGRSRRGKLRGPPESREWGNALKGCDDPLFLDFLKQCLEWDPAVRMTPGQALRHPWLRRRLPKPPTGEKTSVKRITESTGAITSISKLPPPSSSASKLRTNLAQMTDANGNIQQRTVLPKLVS

[17] = biological target: T1, Dual specificity tyrosine-phosphorylation-regulated kinase 2 (Homo sapiens); conditions: at 1 µM
[18] = biological target: Glycogen synthase kinase-3 alpha (Homo sapiens) (UniProt P49840); conditions: at 0.1 µM
[19] = biological target: Glycogen synthase kinase-3 alpha (Homo sapiens) (UniProt P49840); conditions: at 1 µM
[20] = biological target: Glycogen synthase kinase-3 beta (Homo sapiens) (UniProt P49841); conditions: at 0.1 µM;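 note: values are mean percent inhibition of GSK3B activity, from the GSK Published Kinase Inhibitor Set (PKIS) screening dataset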
Chain of Glycogen synthase kinase-3 beta (Homo sapiens) (P49841 whole entry, looked up): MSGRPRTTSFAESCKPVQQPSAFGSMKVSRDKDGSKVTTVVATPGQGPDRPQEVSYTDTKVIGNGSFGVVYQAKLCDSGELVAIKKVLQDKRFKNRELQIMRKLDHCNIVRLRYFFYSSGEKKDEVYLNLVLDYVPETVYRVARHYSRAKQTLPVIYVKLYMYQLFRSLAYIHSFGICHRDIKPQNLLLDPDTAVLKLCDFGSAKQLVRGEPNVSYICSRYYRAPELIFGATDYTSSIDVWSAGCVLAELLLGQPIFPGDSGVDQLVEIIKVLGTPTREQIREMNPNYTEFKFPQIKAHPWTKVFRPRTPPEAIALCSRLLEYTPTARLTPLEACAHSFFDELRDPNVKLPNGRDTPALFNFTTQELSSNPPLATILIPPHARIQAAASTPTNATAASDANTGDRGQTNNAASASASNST

Chain of Dual specificity protein kinase CLK2 (Homo sapiens) (P49760 whole entry, looked up): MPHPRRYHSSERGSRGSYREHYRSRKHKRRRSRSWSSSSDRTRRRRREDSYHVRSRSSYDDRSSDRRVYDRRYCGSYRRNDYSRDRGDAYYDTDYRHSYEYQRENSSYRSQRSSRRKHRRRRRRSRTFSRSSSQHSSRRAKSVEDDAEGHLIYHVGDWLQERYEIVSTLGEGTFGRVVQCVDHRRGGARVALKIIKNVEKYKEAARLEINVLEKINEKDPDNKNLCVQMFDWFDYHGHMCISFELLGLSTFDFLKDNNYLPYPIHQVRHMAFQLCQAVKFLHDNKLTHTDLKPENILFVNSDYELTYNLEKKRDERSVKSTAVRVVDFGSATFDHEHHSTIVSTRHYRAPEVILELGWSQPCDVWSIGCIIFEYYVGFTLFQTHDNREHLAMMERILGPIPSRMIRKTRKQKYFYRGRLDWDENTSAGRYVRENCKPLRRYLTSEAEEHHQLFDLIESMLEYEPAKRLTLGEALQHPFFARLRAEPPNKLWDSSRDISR
Chain of Cyclin-dependent kinase 6 (Homo sapiens) (Q00534 whole entry): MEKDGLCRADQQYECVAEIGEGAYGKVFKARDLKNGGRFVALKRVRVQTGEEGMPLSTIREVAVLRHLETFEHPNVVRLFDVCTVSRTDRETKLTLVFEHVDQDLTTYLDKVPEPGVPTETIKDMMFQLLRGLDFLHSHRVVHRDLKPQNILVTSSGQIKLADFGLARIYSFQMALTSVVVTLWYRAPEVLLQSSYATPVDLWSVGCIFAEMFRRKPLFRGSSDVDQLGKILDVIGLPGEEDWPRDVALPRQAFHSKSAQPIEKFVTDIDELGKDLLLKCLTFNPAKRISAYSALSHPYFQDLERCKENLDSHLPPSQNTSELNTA
Chain of Dual specificity protein kinase CLK3 (Homo sapiens) (P49761 whole entry, looked up): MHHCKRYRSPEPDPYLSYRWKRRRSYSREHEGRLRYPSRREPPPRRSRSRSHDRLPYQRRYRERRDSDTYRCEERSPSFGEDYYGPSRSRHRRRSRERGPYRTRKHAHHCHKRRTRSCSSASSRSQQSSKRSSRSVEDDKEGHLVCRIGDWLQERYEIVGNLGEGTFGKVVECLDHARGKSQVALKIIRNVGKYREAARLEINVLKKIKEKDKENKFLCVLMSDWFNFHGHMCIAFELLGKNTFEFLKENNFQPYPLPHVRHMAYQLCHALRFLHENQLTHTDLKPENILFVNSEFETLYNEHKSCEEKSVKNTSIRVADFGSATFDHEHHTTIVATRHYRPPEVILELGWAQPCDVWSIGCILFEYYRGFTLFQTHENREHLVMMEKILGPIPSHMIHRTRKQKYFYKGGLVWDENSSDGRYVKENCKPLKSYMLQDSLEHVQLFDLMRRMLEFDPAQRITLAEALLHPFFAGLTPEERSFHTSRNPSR
Chain of Cyclin-dependent kinase 4 (Homo sapiens) (P11802 whole entry): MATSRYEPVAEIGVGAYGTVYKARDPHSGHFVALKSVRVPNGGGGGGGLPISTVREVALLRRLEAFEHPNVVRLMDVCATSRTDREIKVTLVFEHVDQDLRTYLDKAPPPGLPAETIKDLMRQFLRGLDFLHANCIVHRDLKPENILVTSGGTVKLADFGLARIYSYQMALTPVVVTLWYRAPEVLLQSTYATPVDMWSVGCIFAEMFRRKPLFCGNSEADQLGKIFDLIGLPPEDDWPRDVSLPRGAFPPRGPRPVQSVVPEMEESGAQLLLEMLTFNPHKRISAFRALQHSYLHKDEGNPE
Chain of Glycogen synthase kinase-3 alpha (Homo sapiens) (P49840 2-483 limits assumed): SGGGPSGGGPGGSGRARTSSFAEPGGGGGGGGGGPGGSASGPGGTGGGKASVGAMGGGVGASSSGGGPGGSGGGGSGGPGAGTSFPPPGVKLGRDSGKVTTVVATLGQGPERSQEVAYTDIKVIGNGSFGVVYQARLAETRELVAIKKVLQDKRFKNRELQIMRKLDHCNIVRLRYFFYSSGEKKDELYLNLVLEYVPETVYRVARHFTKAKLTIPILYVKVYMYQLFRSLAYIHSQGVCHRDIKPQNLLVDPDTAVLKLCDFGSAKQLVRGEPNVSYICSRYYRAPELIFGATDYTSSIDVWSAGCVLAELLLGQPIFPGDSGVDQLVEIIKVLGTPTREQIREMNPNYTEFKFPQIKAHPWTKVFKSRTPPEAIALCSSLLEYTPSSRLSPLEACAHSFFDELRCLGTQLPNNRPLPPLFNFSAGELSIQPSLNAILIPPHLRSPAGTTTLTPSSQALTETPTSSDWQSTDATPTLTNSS
Chain of Cyclin-dependent kinase 5 (Homo sapiens) (Q00535 whole entry, looked up): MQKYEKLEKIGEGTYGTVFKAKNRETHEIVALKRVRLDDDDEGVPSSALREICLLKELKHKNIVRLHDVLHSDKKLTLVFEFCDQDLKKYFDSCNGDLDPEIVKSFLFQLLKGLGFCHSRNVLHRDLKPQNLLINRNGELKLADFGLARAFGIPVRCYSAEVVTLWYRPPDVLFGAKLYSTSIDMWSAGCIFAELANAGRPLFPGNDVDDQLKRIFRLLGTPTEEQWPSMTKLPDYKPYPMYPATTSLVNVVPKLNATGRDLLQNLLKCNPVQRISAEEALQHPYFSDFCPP
Chain of Dual specificity tyrosine-phosphorylation-regulated kinase 1B (Homo sapiens) (Q9Y463 whole entry, looked up): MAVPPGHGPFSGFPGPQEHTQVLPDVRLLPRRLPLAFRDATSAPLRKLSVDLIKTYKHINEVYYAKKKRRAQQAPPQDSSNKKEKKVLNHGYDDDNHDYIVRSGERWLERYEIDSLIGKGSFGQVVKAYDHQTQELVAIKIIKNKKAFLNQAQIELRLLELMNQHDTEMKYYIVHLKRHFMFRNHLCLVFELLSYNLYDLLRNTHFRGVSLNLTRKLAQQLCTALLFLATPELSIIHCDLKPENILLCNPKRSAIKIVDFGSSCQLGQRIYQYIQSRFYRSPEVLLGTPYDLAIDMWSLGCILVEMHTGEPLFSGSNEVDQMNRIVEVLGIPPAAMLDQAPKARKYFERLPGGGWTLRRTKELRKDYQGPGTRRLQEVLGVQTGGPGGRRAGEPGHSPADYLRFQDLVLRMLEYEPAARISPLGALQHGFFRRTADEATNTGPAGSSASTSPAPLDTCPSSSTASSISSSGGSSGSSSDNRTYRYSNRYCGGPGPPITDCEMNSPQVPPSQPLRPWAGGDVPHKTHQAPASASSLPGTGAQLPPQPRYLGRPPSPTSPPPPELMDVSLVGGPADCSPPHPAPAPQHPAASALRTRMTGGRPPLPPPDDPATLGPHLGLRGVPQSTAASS
Chain of CDK3/Cyclin E (Homo sapiens) (P24864 whole entry, looked up): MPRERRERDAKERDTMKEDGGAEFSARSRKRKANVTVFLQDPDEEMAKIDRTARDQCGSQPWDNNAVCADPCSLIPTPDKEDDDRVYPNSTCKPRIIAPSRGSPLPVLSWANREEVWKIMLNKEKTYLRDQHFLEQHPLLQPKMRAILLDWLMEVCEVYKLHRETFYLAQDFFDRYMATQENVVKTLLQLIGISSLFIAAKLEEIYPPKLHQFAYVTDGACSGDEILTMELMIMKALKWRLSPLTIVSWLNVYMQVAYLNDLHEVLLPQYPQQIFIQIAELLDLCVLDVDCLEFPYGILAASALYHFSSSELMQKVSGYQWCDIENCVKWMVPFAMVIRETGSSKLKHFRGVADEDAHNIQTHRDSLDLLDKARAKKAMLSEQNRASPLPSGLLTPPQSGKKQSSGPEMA
Chain of CDK3/Cyclin E (Homo sapiens) (Q00526 whole entry, looked up): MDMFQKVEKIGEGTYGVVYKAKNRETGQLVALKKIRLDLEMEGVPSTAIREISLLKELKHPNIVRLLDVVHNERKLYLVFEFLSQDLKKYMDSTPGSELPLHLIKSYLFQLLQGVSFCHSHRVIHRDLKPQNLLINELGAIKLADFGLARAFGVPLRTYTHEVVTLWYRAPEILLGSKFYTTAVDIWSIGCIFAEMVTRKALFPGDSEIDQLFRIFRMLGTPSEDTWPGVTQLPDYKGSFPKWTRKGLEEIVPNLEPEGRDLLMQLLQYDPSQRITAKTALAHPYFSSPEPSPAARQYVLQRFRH

SMILES | inhibition [1] | inhibition [2] | inhibition [3] | inhibition [4] | inhibition [5] | inhibition [6] | inhibition [7] | inhibition [8] | inhibition [9] | inhibition [10] | inhibition [11] | inhibition [12] | inhibition [13] | inhibition [14] | inhibition [15] | inhibition [16] | inhibition [17] | inhibition [18] | inhibition [19] | inhibition [20]
CNC(=O)c1sc(-n2cnc3cc(OC)c(OC)cc32)cc1OCc1ccccc1C(F)(F)F | -1.01% | 1.64% | 3.5% | 0.36% | 1.5% | -0.46% | 1.53% | 1.74% | -1.57% | 0.24% | -0.08% | 1.4% | 2.18% | -0.95% | 0.23% | 2.15% | 1.34% | 2.13% | 5.93% | 1.12%
COc1ccc(-c2nn3ncccc3c2-c2ccnc(Nc3ccc(F)c(F)c3)n2)cc1 | 0.42% | 0.25% | 1.71% | 0.48% | 1.15% | 5.13% | 3.48% | -1.03% | 0.41% | 2.08% | 3.23% | 2.77% | 4.84% | -0.82% | 1.01% | 2.83% | 3.6% | 3.2% | 4.32% | 3.16%
Cc1nnc(-c2cccc(-c3ccc(C(=O)NCC4CC4)cc3)c2)o1 | -0.73% | 1.46% | 2.47% | 0.47% | 1.45% | 2.21% | 4.2% | 1.61% | 1.14% | 2.84% | 2.8% | 3% | 6.39% | 0.21% | 1.06% | 3.15% | 5.04% | 4.33% | 14.8% | 3.05%
CCS(=O)(=O)c1ccc(OC)c(Nc2ncc(-c3cccc(C(C)=O)c3)o2)c1 | 1.82% | 2.53% | 3.06% | 1.03% | 3.09% | 4.78% | 5.56% | 28.6% | 82.8% | 1.61% | 5.96% | 6.12% | 35.4% | 4.09% | 33.2% | 2.2% | 5.6% | 3.75% | 11.3% | 4.38%
Fc1ccc(Nc2nccc(-c3c(-c4ccc(C(F)(F)F)cc4)nn4ncccc34)n2)cc1F | -0.37% | 2.28% | 2.36% | 0.28% | 0.64% | 1.44% | 1.37% | 2.15% | 1.63% | 2.2% | 4.71% | 2.73% | 5.39% | 1.21% | 2.44% | 2.31% | 3.44% | 2.05% | 4.32% | 1.37%
Nc1nccc(-c2c(-c3ccc(F)cc3)ncn2C2CCNCC2)n1 | -1.14% and -1.16% | 0.24% and -0.14% | 0.89% and 0.97% | 0.29% and 0.63% | 1.43% and 1.29% | -5.67% and 1.15% | -4.19% and 1.96% | 2.07% and 0.24% | 11.9% and 2.02% | -0.13% and 1.41% | 1.14% and 2.38% | 0.55% and 2.23% | 3.87% and 4.35% | 2.09% and 2.37% | 5.26% and 3.56% | -3.5% and -0.2% | 1.66% and -0.95% | 0.13% and 1.29% | 2.91% and 3.54% | -1.49% and 2.54%
COc1cc(Nc2ncc(-c3ccccc3)o2)cc(OC)c1 | 6.13% | 3.96% | 14.9% | -0.03% | 6.57% | 4.07% | 29.8% | 2.97% | 2.12% | 0.59% | 1.09% | 3.59% | 6.1% | -8.51% | 0.86% | 2.09% | 1.69% | 3.75% | 14.6% | 2.47%
O=C(Nc1n[nH]c2nnc(-c3cccnc3)cc12)C1CC1 | 81.4% | 13.7% | 56.1% | 27.2% | 69.2% | 19.7% | 64.6% | 5.98% | 43.4% | 0.24% | 1.3% | 73.8% | 93.2% | 69.1% | 81% | 20.6% | 75% | 80.5% | 82.4% | 80%
CNC(=O)c1ncccc1Nc1nc(Nc2cc3c(cc2OC)CCCN3C(=O)CN(C)C)nc2[nH]ccc12 | 1.69% | 5.18% | 11.4% | 3.84% | 6.35% | 3.87% | 7.17% | 54.3% | 93.1% | 1.98% | 4.34% | 3.21% | 12.5% | 0.36% | 8.48% | 3.42% | 8.03% | 7.2% | 15.6% | 6.12%
